Results taken from PubChem BioAssay AID1159580 (chemical genetic matrix, 2015).
Screen size: about 5,500 compounds; about 2,000 (36%) were called active. Inconclusive results (about 18%) are left out. Rule as the data show it: active = normalized growth mostly below about 0.91 (no sharp cut-off); inconclusive = no clear call, values can overlap the other calls; inactive = mostly above about 0.92. The list shows a part of the results.

Experiment: chemical genetic growth profiling, strain panel (AID 1159580);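 also: tested at 20 µM; growth read once vehicle control cultures reached saturation at 30 °C; 1 = growth at the plate median or of vehicle wells; lower values mean less growth of the strain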
Settings: growth OD

Measured: normalized growth

CCN1C[C@]2(C)CC[C@H](OC)[C@]34C2[C@H](O)[C@]2(OCO[C@@]25C[C@H](OC)[C@H]2C[C@]3(O)C5[C@H]2O)C14
inactive: S. cerevisiae deletion strains, locus YAL013W, strain DEP1, stronger effect = lower value 0.998 | S. cerevisiae deletion strains, locus YBR021W, strain FUR4, stronger effect = lower value 1.01 | S. cerevisiae deletion strains, locus YBR229C, strain ROT2, stronger effect = lower value 1.01 | S. cerevisiae deletion strains, locus YCL029C, strain bik1, stronger effect = lower value 1.01 | S. cerevisiae deletion strains, locus YDL035C, strain GPR1, stronger effect = lower value 1.03 | S. cerevisiae deletion strains, locus YDL074C, strain BRE1, stronger effect = lower value 1.04 | S. cerevisiae deletion strains, locus YDL101C, strain DUN1, stronger effect = lower value 1.01 | S. cerevisiae deletion strains, locus YDL134C, strain PPH21, stronger effect = lower value 1.01 | S. cerevisiae deletion strains, locus YDL185W, strain tfp1, stronger effect = lower value 1 | S. cerevisiae deletion strains, locus YDL192W, strain arf1, stronger effect = lower value 1.01 | S. cerevisiae deletion strains, locus YDR101C, strain arx1, stronger effect = lower value 0.995 | S. cerevisiae deletion strains, locus YDR150W, strain NUM1, stronger effect = lower value 0.988 | S. cerevisiae deletion strains, locus YDR162C, strain NBP2, stronger effect = lower value 0.992 | S. cerevisiae deletion strains, locus YDR318W, strain mcm21, stronger effect = lower value 1.01 | S. cerevisiae deletion strains, locus YDR388W, stronger effect = lower value 1.01 | S. cerevisiae deletion strains, locus YDR502C, strain sam2, stronger effect = lower value 0.998 | S. cerevisiae deletion strains, locus YEL061C, strain CIN8, stronger effect = lower value 0.994 | S. cerevisiae deletion strains, locus YER110C, stronger effect = lower value 1.01 | S. cerevisiae deletion strains, locus YER155C, strain BEM2, stronger effect = lower value 0.981 | S. cerevisiae deletion strains, locus YER167W, strain BCK2, stronger effect = lower value 1 | S. cerevisiae deletion strains, locus YGL078C, strain dbp3, stronger effect = lower value 0.998 | S. cerevisiae deletion strains, locus YGL086W, strain mad1, stronger effect = lower value 1 | S. cerevisiae deletion strains, locus YGL248W, strain PDE1, stronger effect = lower value 1 | S. cerevisiae deletion strains, locus YGR078C, strain PAC10, stronger effect = lower value 1.03 | S. cerevisiae deletion strains, locus YGR135W, strain pre9, stronger effect = lower value 1.01 | S. cerevisiae deletion strains, locus YGR229C, strain SMI1, stronger effect = lower value 0.999 | S. cerevisiae deletion strains, locus YGR252W, strain gcn5, stronger effect = lower value 1.02 | S. cerevisiae deletion strains, locus YHR030C, strain SLT2, stronger effect = lower value 0.999 | S. cerevisiae deletion strains, locus YHR079C, strain IRE1 (second series), stronger effect = lower value 1.01 | S. cerevisiae deletion strains, locus YHR094C, strain hxt1, stronger effect = lower value 1 | S. cerevisiae deletion strains, locus YHR129C, strain ARP1, stronger effect = lower value 1 | S. cerevisiae deletion strains, locus YHR200W, strain rpn10, stronger effect = lower value 1 | S. cerevisiae deletion strains, locus YIL066C, strain RNR3, stronger effect = lower value 1 | S. cerevisiae deletion strains, locus YIL073C, strain SPO22, stronger effect = lower value 1 | S. cerevisiae deletion strains, locus YIL125W, strain kgd1, stronger effect = lower value 1 | S. cerevisiae deletion strains, locus YIR030C, strain dcg1, stronger effect = lower value 1 | S. cerevisiae deletion strains, locus YJL095W, strain BCK1, stronger effect = lower value 1.04 | S. cerevisiae deletion strains, locus YJL134W, strain LCB3, stronger effect = lower value 0.999 | S. cerevisiae deletion strains, locus YJL168C, strain set2, stronger effect = lower value 1.01 | S. cerevisiae deletion strains, locus YJL187C, strain SWE1 (second series), stronger effect = lower value 1.01 | S. cerevisiae deletion strains, locus YJR043C, strain POL32, stronger effect = lower value 1.01 | S. cerevisiae deletion strains, locus YJR075W, strain HOC1, stronger effect = lower value 1 | S. cerevisiae deletion strains, locus YKL009W, strain mrt4, stronger effect = lower value 1.02 | S. cerevisiae deletion strains, locus YKL068W, stronger effect = lower value 0.991 | S. cerevisiae deletion strains, locus YKL085W, strain MDH1 (second series), stronger effect = lower value 0.999 | S. cerevisiae deletion strains, locus YKL085W, strain MDH1, stronger effect = lower value 0.999 | S. cerevisiae deletion strains, locus YKL190W, strain CNB1, stronger effect = lower value 0.967 | S. cerevisiae deletion strains, locus YKR001C, strain vps1, stronger effect = lower value 1.01 | S. cerevisiae deletion strains, locus YLR039C, strain RIC1, stronger effect = lower value 1.03 | S. cerevisiae deletion strains, locus YLR058C, strain SHM2, stronger effect = lower value 1.01 | S. cerevisiae deletion strains, locus YLR102C, strain apc9, stronger effect = lower value 1 | S. cerevisiae deletion strains, locus YLR262C, strain YPT6, stronger effect = lower value 1.03 | S. cerevisiae deletion strains, locus YLR268W, strain sec22, stronger effect = lower value 1.02 | S. cerevisiae deletion strains, locus YLR330W, strain CHS5, stronger effect = lower value 1.01 | S. cerevisiae deletion strains, locus YLR342W, strain FKS1 (second series), stronger effect = lower value 1.03 | S. cerevisiae deletion strains, locus YLR371W, strain rom2, stronger effect = lower value 1 | S. cerevisiae deletion strains, locus YLR418C, strain cdc73, stronger effect = lower value 1.04 | S. cerevisiae deletion strains, locus YML016C, strain PPZ1, stronger effect = lower value 1 | S. cerevisiae deletion strains, locus YML032C, strain rad52, stronger effect = lower value 1 | S. cerevisiae deletion strains, locus YML124C, strain tub3, stronger effect = lower value 1 | S. cerevisiae deletion strains, locus YMR078C, strain ctf18, stronger effect = lower value 1.01 | S. cerevisiae deletion strains, locus YMR223W, strain ubp8, stronger effect = lower value 0.998 | S. cerevisiae deletion strains, locus YMR263W, strain SAP30, stronger effect = lower value 0.998 | S. cerevisiae deletion strains, locus YMR307W, strain GAS1, stronger effect = lower value 1.07 | S. cerevisiae deletion strains, locus YNL067W, strain RPL9B, stronger effect = lower value 0.995 | S. cerevisiae deletion strains, locus YNL128W, strain TEP1, stronger effect = lower value 1 | S. cerevisiae deletion strains, locus YNL153C, strain GIM3, stronger effect = lower value 1 | S. cerevisiae deletion strains, locus YNL233W, strain BNI4, stronger effect = lower value 1.01 | S. cerevisiae deletion strains, locus YNL250W, strain rad50, stronger effect = lower value 0.999 | S. cerevisiae deletion strains, locus YNL271C, strain bni1, stronger effect = lower value 1.01 | S. cerevisiae deletion strains, locus YNL298W, strain CLA4, stronger effect = lower value 1 | S. cerevisiae deletion strains, locus YNL307C, strain MCK1, stronger effect = lower value 1.02 | S. cerevisiae deletion strains, locus YNL322C, strain KRE1, stronger effect = lower value 1 | S. cerevisiae deletion strains, locus YNR052C, strain pop2, stronger effect = lower value 1.01 | S. cerevisiae deletion strains, locus YOL006C, strain TOP1, stronger effect = lower value 1.02 | S. cerevisiae deletion strains, locus YOL012C, strain htz1 1.33 | S. cerevisiae deletion strains, locus YOL147C, strain pex11, stronger effect = lower value 1.01 | S. cerevisiae deletion strains, locus YOR061W, strain CKA2, stronger effect = lower value 1.01 | S. cerevisiae deletion strains, locus YOR069W, strain VPS5, stronger effect = lower value 1 | S. cerevisiae deletion strains, locus YOR136W, strain idh2, stronger effect = lower value 1.01 | S. cerevisiae deletion strains, locus YOR144C, strain elg1, stronger effect = lower value 1.01 | S. cerevisiae deletion strains, locus YOR184W, strain ser1, stronger effect = lower value 1.03 | S. cerevisiae deletion strains, locus YOR316C, strain cot1, stronger effect = lower value 1 | S. cerevisiae deletion strains, locus YPL055C, strain LGE1, stronger effect = lower value 0.987 | S. cerevisiae deletion strains, locus YPL241C, strain CIN2, stronger effect = lower value 0.998 | S. cerevisiae deletion strains, locus YPR119W, strain clb2, stronger effect = lower value 1 | S. cerevisiae deletion strains, locus YPR141C, strain kar3, stronger effect = lower value 1 | S. cerevisiae deletion strains, locus YPR163C, strain tif3, stronger effect = lower value 1.02 | S. cerevisiae deletion strains, locus YPR167C, strain met16, stronger effect = lower value 1.01 | S. cerevisiae deletion strains, strain wtn01, stronger effect = lower value 1 | S. cerevisiae strains, strain wild type, stronger effect = lower value 0.987
